# Source: PubChem BioAssay (National Center for Advancing Translational Sciences (NCATS))
# KB-3-1 tox: KB-3-1 parental cell cytotoxicity; KB-3-1 viability, CellTiter-Glo ATP luminescence, 72 h; actives 1.4% (n = 400,000); AID 1347075; Potency, µM (doses to about 46.1 µM), actives largely listed as cytotoxic; also: potency is read from the fitted curve at half-maximal effect; % is scaled to controls: 0 for no effect and ±100 for the full control effect; nearly all actives have a fitted effect of over 60% in size
#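 Parental KB-3-1 viability, qHTS format: 72 h compound exposure, 37 °C; CellTiter-Glo; media-only wells and DMSO plates as controls; concentration-effect fits on corrected data.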
# MCF10A rerep: DNA re-replication induction in MCF 10a cells; MCF 10A DNA re-replication, Hoechst nuclear intensity, 48 h; Potency, µM (top dose mostly 46.1 µM), inactives show at the highest dose activity, positive = re-replication, hits mostly activators; actives 2.9% (n = 350,000); also: potency is read from the fitted curve at half-maximal effect; % of control where 0% means no effect; nearly all actives have a fitted effect of over 50% in size
# S-ASM inh: human S-ASM enzyme inhibition; actives 0.006% (n = 340,000); placental ASM, HMU-PC fluorogenic substrate, 60 min; Potency, µM (series often up to 57.5 µM), for inactives: at the top dose activity change, negative = inhibition, hits mostly inhibitors; AID 504937; P17405; also: potency is read from the fitted curve at half-maximal effect
#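 Fluorogenic HMU-PC substrate (9 uM final) is turned over by placental ASM in 60 min at 37 C after a 10 min compound preincubation. Reaction ended by alkaline stop (pH 10), with fluorescence read at 386/447 nm.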
# KB-V1 cytotox: KB-V1 MDR subline cytotoxicity; KB-V1 MDR cells viability, CellTiter-Glo, 72 h; Potency, µM (doses to about 46.1 µM), hits mostly cytotoxic; actives 3.4% (n = 400,000); AID 1347076; also: potency is read from the fitted curve at half-maximal effect; % is scaled to controls: 0 for no effect and ±100 for the full control effect; nearly all actives have a fitted effect of over 60% in size
#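 Following 72 h at 37 degrees C with compound, KB-V1 cell viability was read by CellTiter-Glo luminescence, medium being phenol-red-free DMEM plus 10% FBS; concentration-response parameters came from normalized, curve-fitted qHTS data.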
# Giardia kill: Giardia lamblia killing; Giardia lamblia trophozoite viability; activity change, % at 7.66 µM, hits read low; actives 0.15% (n = 340,000); AID 540267; in the data active = activity change below about -80%; inconclusive = between about -30% and that limit;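 also: parasites exposed to compound for two days anaerobically before the ATP read; % is scaled to controls: 0 for no effect and ±100 for the full control effect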
#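 Giardia trophozoites, 100 cells per well, were exposed to compounds for 48 hrs at 37 deg C under anaerobic conditions; viability was then read as ATP content by bioluminescence after 15-30 min at room temperature.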
# SW480 rereplic: induces DNA re-replication in SW480 colon adenocarcinoma cells; actives 1.8% (n = 340,000); SW480 DNA re-replication, Hoechst DNA content imaging, 48 h; Potency, µM (doses to about 46.1 µM), for inactives: at the highest dose re-replication activation, most hits filed as activators; also: potency is read from the fitted curve at half-maximal effect; % of control where 0% means no effect; nearly all actives have a fitted effect of over 55% in size
#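 Quantitative HTS format with DMSO vehicle controls; 48 hr drug incubation at 37 C, then 40 min Hoechst staining and scanning imager measurement at 405 nm excitation.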
# Starred values were filed as active, the others as inactive; i = inactive; ? = inconclusive; nt = no result given; ! = a repeat was not active; [ ] = another dose, or the depositor's remark. Shown are actives, neighbours in structure and some others; about 6.9% of the full set was active somewhere. Unless noted, calls follow the shape of the dose curve; as a rule, active = well fitted curve in the direction sought with a large enough effect; inconclusive = small, poorly fitted or top-dose-only effect, or another doubt; inactive = no such curve, though single readings can be large; an effect the other way counts as inactive or inconclusive.
SMILES,KB-3-1 tox,MCF10A rerep,S-ASM inh,KB-V1 cytotox,Giardia kill,SW480 rereplic
Cc1ccccc1OCC(O)CNC1CCC(NCC(O)COc2ccccc2C)CC1 (centres undefined),3.3µM*,?,5%,18µM*,-9,4.1µM*
Cn1c(CNC(=O)CNC(=O)c2ccccc2)cc(=O)n(C)c1=O,i,0%,1%,i,-7,?
CN(C)/C=N/c1nc2c(ncn2C2CC(O)C(CO)O2)c(=O)[nH]1 (centres undefined),i,nt,nt,i,7,nt
CCOc1ccccc1C1CC(=O)NC2=C1C(=O)CCC2 (centres undefined),?,?,-1%,?,-9,18µM*
CC(C)(C)OC(=O)NS(=O)(=O)NOCc1ccccc1,i,nt,nt,i,nt,nt
CC(=O)OC1CC(c2cc(C(C)(C)C)c(O)c(C(C)(C)C)c2)=NO1 (centres undefined),i,?,-1%,?,-8,15µM*
COCCn1c(-c2ccc(-c3ccccc3Cl)o2)nc2c1c(=O)[nH]c(=O)n2CC(C)C,i,12µM*,i,i,12,?
C=C(CC)C(=O)c1ccc(OCC(=O)O)c(Cl)c1Cl,i,19µM*!,8%,i,-25,?
COCCN1C=C(C(=O)OC)C(c2ccccc2C(F)(F)F)C(C(=O)OC)=C1,i,16µM*,i,i,-3,18µM*
Cc1cc(NC(=O)Nc2cccc(C(F)(F)F)c2)n(C)n1,i,23%,5%,i,5,-6%
C=CCNC(=O)c1cnn2c1NC(=C)C=C2C,?,nt,nt,i,nt,nt
CCOC(=O)c1c(C)[nH]c(C)c1S(=O)(=O)N1CCC(C(=O)NCc2cccc(C)c2)CC1,i,nt,nt,?,nt,nt
CCOc1ccccc1NC(=O)c1c2c(nc3ccccc13)C(=O)N(C1CCCCC1)C2,i,nt,nt,i,nt,nt
COc1ccc(NC(=O)CSc2ccc3c4c(cccc24)C(=O)c2ccccc2-3)cc1,?,2.6µM*,-3%,?,-5,12µM*
Cc1sc2ccccc2[n+]1CCCCBr,i,nt,nt,i,nt,nt
COc1cc(/C=N/OCC(=O)Nc2ccc(OC(F)F)cc2)ccc1OCc1ccccc1,23µM*,?,-5%,8.2µM*,0,?
COc1ccc(CCNCC(=O)Nc2ccc(OC(F)(F)F)cc2)cc1OC,i,23µM*,-1%,i,-10,10%
CCn1c(C(=O)NCCCc2ccccc2)cc2sccc21,i,14%,-7%,?,-19,0%
Cc1ccc(CSCC(=O)Nc2cc(S(=O)(=O)N3CCOCC3)ccc2OCC(F)(F)F)cc1,?,2%,-7%,15µM*,20,6%
Cc1nc2ccccc2c(=O)n1/N=C/c1c(O)ccc2oc3c(c12)CCCC3,?,1%,-2%,18µM*,-4,17%
CN1CCN(C2=Cc3ccc(Cl)cc3Sc3ccc(F)cc32)CC1,i,?,-14%,?,25,4µM*
O=C(C1CCCN(S(=O)(=O)c2cccs2)C1)N1CCN(c2ccccc2F)CC1 (centres undefined),i,nt,nt,i,nt,nt
CCCN(CCC)C(=O)CC(c1ccccc1)c1cc(C)ccc1O (centres undefined),i,?,-2%,?,-26,9%
CCCCn1c(SCC(=O)N2CCCc3ccccc32)nc2c1c(=O)n(C)c(=O)n2C,i,5%,0%,?,5,-6%
CC1CC(C)CN(C(=O)C2CCN(C(=O)Nc3ccccc3)CC2)C1 (centres undefined),i,4%,2%,21µM*,28,6%
